From PubChem BioAssay
MIN6 prolif = inducers of beta-cell replication in MIN6 cells; MIN6 cells proliferation, ATPlite luminescence, 48 h; cells starved in 0.2% serum; 100% = growth in 10% serum; proliferation, % at 10 µM; 330,000 compounds, 0.29% hits; AID 2380;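 active = compounds whose signal lies at least 3.5 SD above the mean of all wells on their plate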
p-CIP stab down = lowers stability of the mouse p/CIP coactivator protein; Q05BA5; F442A p/CIP-EGFP cells, EGFP fluorescence, 16 h; decrease of EGFP signal, % at 10 µM; 290,000 compounds, 0.01% hits;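 active = EGFP signal decrease of at least 30% at 10 µM or well 3 SD below plate mean, unless failing retest; inactive = the rest, including hits failing retest or dose response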
FAS-TE inh = inhibitors of human fatty acid synthase thioesterase domain; inhibition, % at 15 µM; 360,000 compounds, 0.67% hits; recombinant FAS-TE, OMFH fluorogenic substrate, fluorescence endpoint; P49327;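 active = compounds whose normalised, plate-corrected inhibition of enzyme fluorescence in the single-dose primary screen is 50% or more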
GRIN3A LBD mod = modulates the human NR3A ligand-binding domain. NR3A LBD differential scanning fluorimetry, Tm shift; 0% = protein alone, 100% = glycine-bound protein. Tm shift relative to glycine control, % at 25 µM. 340,000 compounds, 2.5% hits;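 active = melting temperature shift of at least 10% of the positive control shift, at one fixed dose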
MPTP inh = permeability transition pore inhibition; AID 602449; 360,000 compounds, 1.4% hits; isolated mouse mitochondria, Ca2+ swelling absorbance, 30 min; inhibition, % at 10 µM;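 active = inhibition of 50% or more, scaled per plate between neutral and stimulator controls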
Of the large screens only hits and unclear results are named; the others gave an inactive call. Most compounds without a hit are left out; they make up all but 4.1% or so of the library.

Cc1cc(Nc2ccc(Cl)cc2)nc(-c2ccccc2O)n1	GRIN3A LBD mod 35
C=C(C)COc1ccc(-c2[nH]ncc2-c2ccc(Br)cc2)c(O)c1	GRIN3A LBD mod 30
COc1ccc(C)cc1S(=O)(=O)Nc1cccc(-c2ccc(N3CCCCCC3)nn2)c1	none
O=C(c1cc2ccccc2o1)N1CCN(Cc2nc3ccccc3s2)CC1	none (no result: MIN6 prolif, p-CIP stab down, GRIN3A LBD mod)
O=[N+]([O-])c1cc(-c2cccnc2)n[nH]1	none (no result: MIN6 prolif, p-CIP stab down)
Cn1c(C(=O)NCCCN2CCN(c3ccccc3F)CC2)cc2c(=O)[nH]c3ccccc3c21	GRIN3A LBD mod 17
Cc1cccc(N2CCN(C(C(=O)NCc3ccccc3)c3ccc(C(F)(F)F)cc3)CC2)c1C (stereo unspecified)	none (no result: MIN6 prolif, p-CIP stab down, FAS-TE inh, GRIN3A LBD mod)
O=C(N1CCOCC1)N1CCC(n2nnc3ccccc32)CC1	none
O=C(Nc1cc(S(=O)(=O)Nc2ccc(Cl)cc2)ccc1N1CCCCC1)c1ccc(F)cc1	GRIN3A LBD mod 24.6
Cc1ccc(NC(=S)NCCc2c[nH]c3ccccc23)cc1	GRIN3A LBD mod 23
N#C/C(=C/c1cn(CC(=O)O)c2ccccc12)C(=O)NCc1ccccc1	p-CIP stab down 74.7
Cc1nnc(N=c2ssnc2Cl)o1	GRIN3A LBD mod 21 (no result: p-CIP stab down)
Cc1ccc(NS(=O)(=O)c2cc(NC(=O)c3ccc4c(c3)NC(=O)CS4)ccc2Cl)c(C)c1	GRIN3A LBD mod 15.7
COC(=O)/C=C\C(C#N)(C#N)N=Cc1ccc(OC)cc1	none (no result: MIN6 prolif, p-CIP stab down)
COc1cc2c(cc1OC)-c1cc(Nc3ccc(F)cc3)nc(=O)n1CC2	GRIN3A LBD mod 10
O=C(Nc1cccc([N+](=O)[O-])c1)C1CC(=O)N(C2CCCCC2)C1 (stereo unspecified)	GRIN3A LBD mod 14
CCOC(=O)c1[nH]c(=S)[nH]c1C	none (no result: MIN6 prolif, p-CIP stab down)
Cc1cccc(C2=NN(c3ccccc3)[C@@H](C(=O)N3CCOC3=O)[C@@H]2c2ccc(F)cc2)c1	none (no result: MIN6 prolif, p-CIP stab down)
NC(=O)/C=C/C(=O)Nc1ccc(Cl)cc1	none
O=C(Nc1ccc2c(c1)OCO2)c1ccc(Br)s1	GRIN3A LBD mod 21
Cc1ccc(Cl)cc1NC(=O)N[C@@H](C)C(=O)O	none
Cc1cc(C)c2nc(NCc3ccccc3O)sc2c1	GRIN3A LBD mod 27
Cc1cc(O)c(C(=O)Nc2cccc(Cl)c2)c(=O)n1C	none
CN(C(=O)CSc1nc2ccccc2n1CCc1ccccc1)C1CCS(=O)(=O)C1 (stereo unspecified)	GRIN3A LBD mod 14.4
Cc1ccc2c(c1)c1c3n2CCN(C(=O)Cn2c(-c4ccccc4)noc2=O)C3CCC1 (stereo unspecified)	none
CCCNC(=O)CN(CCc1ccccc1)S(C)(=O)=O	GRIN3A LBD mod 12.7
Cc1ccc(S(=O)(=O)N2C[C@H]3[C@H]4C(=O)N(c5ccccc5)C(=O)[C@H]4CC(=O)[C@H]3[C@@H]2c2ccccc2F)cc1	none (no result: MIN6 prolif, p-CIP stab down, GRIN3A LBD mod)
CCCCOc1ccc(/C=C/C(=O)OCC(=O)N2CC(=O)Nc3ccccc32)cc1OCC	none
O=C(NCc1ccncc1)[C@@H]1CCCN1C(=O)[C@H]1CCCN1C(=O)c1cccc(Cl)c1	none (no result: MIN6 prolif, p-CIP stab down, GRIN3A LBD mod)
CCOC(=O)[C@]12CCC=C1N(Cc1ccc(Cl)cc1Cl)C(=O)[C@H](CC(=O)NCc1cccc3ccccc13)C2	none (no result: MIN6 prolif, p-CIP stab down, GRIN3A LBD mod)
CC(C)c1ccc(NC(=S)NCCc2c[nH]c3ccccc23)cc1	GRIN3A LBD mod 31
CCOc1cccc(C(=O)Nc2ccc3[nH]ncc3c2)c1	GRIN3A LBD mod 15
COC(=O)c1c(C)[nH]c(C(=O)C(C)Sc2nnc(-c3cc(OC)c(OC)c(OC)c3)o2)c1C (stereo unspecified)	none
COc1ccc(NC(=O)c2cc3ccc(O)cc3o/c2=N\O)cc1	GRIN3A LBD mod 36
COc1ccc(NS(=O)(=O)c2ccc3nc(COc4cccc5ccccc45)[nH]c3c2)cc1	GRIN3A LBD mod 17.1
O=C(CSc1ncnc2c1cnn2-c1ccccc1)NCC1CCCO1 (stereo unspecified)	none (no result: p-CIP stab down)
O=C(Nc1cc(Br)ccc1O)c1cnn2c(C(F)F)cc(C3CC3)nc12	GRIN3A LBD mod 14.3
C=CCOc1ccc(/C=C/C(=O)OCC(=O)NNC(=O)c2ccccc2F)cc1	none (no result: p-CIP stab down)
COc1ccc(-c2nc3ccc(Cl)cn3c2Cc2cccc(F)c2)cc1OC	none (no result: MIN6 prolif, p-CIP stab down, GRIN3A LBD mod)
CCOC(=O)C(C#N)=CN1CCNc2ccccc21	none (no result: MIN6 prolif, p-CIP stab down)
Cc1cccc2c(CCNC(=O)c3ccc([N+](=O)[O-])cc3)c[nH]c12	GRIN3A LBD mod 18
CS(=O)(=O)N(CC(=O)N/N=C/c1ccccc1C(=O)O)c1cccc(Cl)c1Cl	none
CC(C)CC(COCc1ccc([N+](=O)[O-])cc1)N1CCN(C(=O)c2ccc(C(F)(F)F)cc2)CCC1=O (stereo unspecified)	FAS-TE inh 56.8
Cc1ccc2nc(-c3ccc(NC(=O)C(C)Sc4nncs4)cc3)sc2c1 (stereo unspecified)	GRIN3A LBD mod 14.3 (no result: p-CIP stab down)
COc1ccc(NC(=O)c2cccc3ccccc23)cc1	GRIN3A LBD mod 22
CCOC(=O)/C(=C/c1cn(C)c2ccccc12)NC(=O)c1ccccc1	none
Nc1[nH]c(C(=O)c2ccccc2)c(-c2ccc(F)cc2)c1C(=O)NCc1ccccc1	none (no result: MIN6 prolif, p-CIP stab down, GRIN3A LBD mod)
Cc1ccc(NC(=O)C(C)OC(=O)c2ccc(NS(=O)(=O)c3ccc(F)c(F)c3)cc2)cc1 (stereo unspecified)	GRIN3A LBD mod 28
COc1ccc(CCNC(=O)c2cc(S(=O)(=O)N3CCCCC3)ccc2Cl)cc1	GRIN3A LBD mod 15 (no result: p-CIP stab down)
Cc1ccc(N=C2NC(=O)/C(=C/c3cn(C)c4ccccc34)S2)cc1C	GRIN3A LBD mod 32.2 (no result: MIN6 prolif)
Cc1cc(C)[n+](-c2ccc(C(C)C)cc2)c2[nH]c(=O)[nH]c(=O)c12	none
O=C(NCCc1ccc(F)cc1)c1ccc([N+](=O)[O-])cc1	none
O=C(Nc1ccccn1)c1cc(-c2cccc(Cl)c2)nc2ccccc12	none
CCN(CC)c1ccc(NC(=O)/C=C\c2ccccc2Cl)cc1	GRIN3A LBD mod 26.0
Cc1cccc(-[n+]2c(C)cc(C)c3c(=O)[nH]c(=O)[nH]c32)c1	GRIN3A LBD mod 12
CCOc1ccc2nc(NC(=S)N(C)C)sc2c1	GRIN3A LBD mod 30
Cc1ccccc1-c1nn(-c2ccc(F)cc2F)cc1CNCC(C)O (stereo unspecified)	none
CCOC(=O)c1c(C)[nH]c(N=Nc2ccc(C)cc2)c1C	none
O=C(Nc1ccc(NC(=O)c2cccs2)cc1)c1ccc(Br)o1	GRIN3A LBD mod 24
CC1(C(=O)NS(=O)(=O)Cc2cccc(Cl)c2)CCN1C(=O)C/C=C/c1ccccc1 (stereo unspecified)	none (no result: MIN6 prolif, p-CIP stab down, GRIN3A LBD mod)
Cn1ncc(S(=O)(=O)Cc2ccccc2)c(Cl)c1=O	none
